The values that follow come from PubChem BioAssay (NCI).

About 83,000 compounds went through this panel and 20% of them were active in at least one assay; those are over-represented in the sample as a whole.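 Testing used 96-well plates and a 48-hour single-concentration exposure. Example: -40 means 40% of the starting cells died.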 Unmarked numbers belong to inactive results. Calls of active or inactive are those of the source. How the source made its calls: active means growth percent below 10; inactive means the rest.

Test systems include HCT-15 colon; HT29 colon; SNB-75 CNS; SNB-19 CNS; U251 CNS; PC-3 prostate; SK-MEL-5 melanoma; UACC-62 melanoma; LOX IMVI melanoma; SK-MEL-28 melanoma; SK-MEL-2 melanoma; EKVX NSCLC; SN12C renal; UO-31 renal; TK-10 renal; ACHN renal; CAKI-1 renal; CCRF-CEM leukemia; MOLT-4 leukemia.
Common to all, as to assay: NCI-60 one-dose screen, 48 h (100 = growth as untreated, 0 = no growth, -100 = all killed)
Details in all cases: 10 µM unless noted

For `Cc1cc2cc3ccc(N(C)C)cc3nc2cc1N`, the growth in the assay with HCT-15 colon was 19.4%; with HT29 colon it was -37.3% (active); in the assay with SNB-75 CNS, -11.5% (active); in the assay with SNB-19 CNS, -4.5% (active); in the assay on U251 CNS, -2.3% (active); in the assay with PC-3 prostate it was 12.7%. In addition, the growth with SK-MEL-5 melanoma is -0.276% (active); in the assay with UACC-62 melanoma, -27.5% (active); in the assay on LOX IMVI melanoma, -53.7% (active); in the assay with SK-MEL-28 melanoma it was -68.5% (active); with SK-MEL-2 melanoma, -20.2% (active); in the assay with EKVX NSCLC, -7.41% (active). Moreover, the growth is -26% (active) with SN12C renal; 19.1% with UO-31 renal; 9.89% (active) with TK-10 renal; 0.143% (active) with ACHN renal; 30.5% in the assay with CAKI-1 renal; 5.51% (active) in the assay on CCRF-CEM leukemia.

With `NC1=NN=C(N)C1=Cc1cc2ccccc2n2nnnc12`, the growth in the assay on HCT-15 colon was 104%; in the assay with HT29 colon it was 104%; in the assay with SNB-75 CNS, 94.3%; with SNB-19 CNS, 95.8%; in the assay on U251 CNS, 89%; with PC-3 prostate, 86.6%. Also, the growth with SK-MEL-5 melanoma was 101%; in the assay with UACC-62 melanoma, 93.2%; in the assay with LOX IMVI melanoma it was 85.1%; in the assay on SK-MEL-28 melanoma, 116%; with SK-MEL-2 melanoma, 102%; in the assay on EKVX NSCLC, 77%. Moreover, the growth in the assay with SN12C renal was 97.9%; in the assay with UO-31 renal, 77.1%; in the assay with TK-10 renal, 114%; in the assay with ACHN renal it was 102%; in the assay on CAKI-1 renal, 91.1%; in the assay on CCRF-CEM leukemia it was 97.5%. Also, the growth in the assay on MOLT-4 leukemia is 94.6%.

As to `CC(C)(C)CC(C)(C)n1nnnc1C(NC12CC3CC(CC(C3)C1)C2)c1ccccc1` (stereo unspecified), the growth with HCT-15 colon is 84.5%; in the assay with HT29 colon, 79.9%; in the assay on SNB-75 CNS it was 80.5%; in the assay on SNB-19 CNS, 90.5%; with U251 CNS, 89.4%; with PC-3 prostate, 77.6%. For the same compound, the growth in the assay with SK-MEL-5 melanoma is 88.9%; in the assay with UACC-62 melanoma it was 69.2%; in the assay with LOX IMVI melanoma, 87.6%; in the assay with SK-MEL-28 melanoma, 99.6%; in the assay with SK-MEL-2 melanoma, 95.8%; in the assay on EKVX NSCLC it was 84.9%. The growth is 88.8% with SN12C renal; 81.6% with UO-31 renal; 94.9% in the assay on TK-10 renal; 95.8% in the assay with ACHN renal; 83.1% in the assay on CAKI-1 renal; 83.5% with CCRF-CEM leukemia. Besides, the growth with MOLT-4 leukemia was 90%.

In the case of `COc1cc(/C=N/NC(=O)c2cnn3c2NC(c2ccccc2)C3)ccc1OCc1ccccc1` (stereo unspecified), the growth with HCT-15 colon was 2.36% (active); with HT29 colon, -35.6% (active); with SNB-75 CNS it was 26.1%; in the assay on SNB-19 CNS it was 19.3%; with U251 CNS it was 4.86% (active); in the assay on PC-3 prostate it was -31% (active). In addition, the growth in the assay on SK-MEL-5 melanoma was 5.94% (active); with UACC-62 melanoma, -33.7% (active); in the assay with LOX IMVI melanoma it was 22%; in the assay with SK-MEL-28 melanoma it was 24.1%; with SK-MEL-2 melanoma, 6.28% (active); with EKVX NSCLC, 32.1%. The growth in the assay with SN12C renal is 29.2%; with UO-31 renal it was 32.6%; in the assay with TK-10 renal it was -0.854% (active); with ACHN renal it was 10.7%; in the assay on CAKI-1 renal it was 0.476% (active); with CCRF-CEM leukemia, 17.1%. In addition, the growth with MOLT-4 leukemia was 14.7%.

On to `COc1ccc2c(c1)C(=O)CC(c1ccccc1OC)O2` (stereo unspecified), for which the growth is 93.1% with HCT-15 colon; 107% with HT29 colon; 80.4% in the assay on SNB-75 CNS; 98.8% in the assay on SNB-19 CNS; 98.4% in the assay with U251 CNS; 104% in the assay on PC-3 prostate. In addition, the growth with SK-MEL-5 melanoma was 98.7%; in the assay with UACC-62 melanoma it was 85.8%; with LOX IMVI melanoma it was 89.3%; in the assay on SK-MEL-28 melanoma it was 106%; with SK-MEL-2 melanoma it was 102%; in the assay with EKVX NSCLC, 73.2%. Further, the growth in the assay with SN12C renal was 94.6%; with UO-31 renal, 96.9%; in the assay with TK-10 renal, 169%; in the assay on ACHN renal, 101%; with CAKI-1 renal it was 89.2%; in the assay on CCRF-CEM leukemia, 109%. In addition, in the assay on MOLT-4 leukemia, the growth is 81%.

Take `O=C(CCN1CCCC1)Nc1ccc2c(NCc3ccccc3)c3ccccc3nc2c1`: the growth in the assay with HCT-15 colon was 20.6%; with HT29 colon it was 3.9% (active); in the assay with SNB-75 CNS it was -15.4% (active); with SNB-19 CNS it was 5.52% (active); with U251 CNS, 1.05% (active); with PC-3 prostate it was -4.59% (active). Besides, the growth in the assay on SK-MEL-5 melanoma was 17.2%; in the assay with UACC-62 melanoma, -16.1% (active); in the assay with LOX IMVI melanoma, -45.6% (active); in the assay with SK-MEL-28 melanoma it was 32.1%; in the assay with SK-MEL-2 melanoma it was -1.81% (active); in the assay on EKVX NSCLC, 4.75% (active). Also, the growth was -5.99% (active) with SN12C renal; 1.35% (active) with UO-31 renal; 1.15% (active) with TK-10 renal; 9.88% (active) in the assay with ACHN renal; 5.35% (active) in the assay with CAKI-1 renal; -23.6% (active) in the assay with CCRF-CEM leukemia. Moreover, in the assay on MOLT-4 leukemia, the growth was -17.5% (active).

For the compound `O=S(=O)(NCCNc1nccc(-c2c(-c3cccc(F)c3)nc3sccn23)n1)c1ccccc1`, the growth in the assay on HCT-15 colon was 25.8%; in the assay with HT29 colon it was 23.2%; with SNB-75 CNS, 71.5%; in the assay with SNB-19 CNS it was 55.9%; in the assay on U251 CNS, 44%; in the assay on PC-3 prostate it was 33.1%. Also, the growth was 19.1% with SK-MEL-5 melanoma; 24.9% in the assay on UACC-62 melanoma; 36.3% in the assay with LOX IMVI melanoma; 54.3% with SK-MEL-28 melanoma; 51.8% in the assay with SK-MEL-2 melanoma; 53.3% in the assay with EKVX NSCLC. Moreover, the growth in the assay with SN12C renal was 40.3%; in the assay on UO-31 renal it was 15.4%; with TK-10 renal it was 59.5%; in the assay with ACHN renal, 26%; in the assay on CAKI-1 renal, 39.1%; with CCRF-CEM leukemia, 33.6%. Also, the growth in the assay with MOLT-4 leukemia was 16.6%.

Consider `CCNC(=O)Oc1ccc(/C(=C(\C)c2ccccc2)c2ccc(OCCN3CCCCC3)cc2)cc1`, for which the growth in the assay on HCT-15 colon is 17%; in the assay on HT29 colon, -13.8% (active); in the assay on SNB-75 CNS, 84.7%; with SNB-19 CNS, 79.4%; in the assay on U251 CNS, 48.6%; in the assay with PC-3 prostate, 49.7%. The growth is 62.5% in the assay on SK-MEL-5 melanoma; 52.4% in the assay on UACC-62 melanoma; 57.3% in the assay with LOX IMVI melanoma; 47.2% with SK-MEL-28 melanoma; 82.8% with SK-MEL-2 melanoma; 82% with EKVX NSCLC. Besides, the growth in the assay with SN12C renal is 65.2%; in the assay with UO-31 renal, 41.2%; in the assay on TK-10 renal it was 83.3%; with ACHN renal it was 84.2%; in the assay with CAKI-1 renal it was 38.5%; in the assay on CCRF-CEM leukemia, 72.7%. The growth in the assay on MOLT-4 leukemia is 51%.
